In the library only some 7% were active in any assay of this set; here they are far more common.
DRD3 agonist: activates the human D3 dopamine receptor; P35462; D3R DiscoveRx beta-arrestin cells, luminescence, 90 min; max activation, %; 0.58% of 410,000 active; AID 652048; in the data active = max activation above about 30%
Target sequence (P35462 whole entry, looked up): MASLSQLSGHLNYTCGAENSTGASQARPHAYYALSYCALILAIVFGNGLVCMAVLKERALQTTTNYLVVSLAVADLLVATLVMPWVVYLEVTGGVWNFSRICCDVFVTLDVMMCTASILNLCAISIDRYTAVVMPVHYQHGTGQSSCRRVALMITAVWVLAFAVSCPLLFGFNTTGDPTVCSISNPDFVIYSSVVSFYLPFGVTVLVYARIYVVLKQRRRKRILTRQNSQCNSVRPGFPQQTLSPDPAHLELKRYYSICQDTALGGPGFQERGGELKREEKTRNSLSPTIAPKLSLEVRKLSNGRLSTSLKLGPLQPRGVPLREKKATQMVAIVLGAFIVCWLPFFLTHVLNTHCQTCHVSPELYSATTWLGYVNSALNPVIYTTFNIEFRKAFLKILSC
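Agonist-mode cell screen: cells plated at 1500/well and incubated overnight at 37 °C, then exposed to library compounds for 90 min at 37 °C. Detection reagent was added for 30–60 min at room temperature, and luminescence was read.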
ATXN viability: cell viability loss in ATXN counter-screen | S2 cells (HEK-293 line with an ATXN2-luciferase reporter) viability, CellTiter-Fluor protease fluorescence, 24 h | Potency, µM (titrated, usually from 56.7 µM), hits mostly cytotoxic | 0.49% of 400,000 active; note: nearly all actives have a fitted effect of over 40% in size
ATXN2 expr inh: reduces ATXN2 reporter expression in HEK-293 cells; AID 1745845; HEK-293 ATXN2-luciferase reporter, luminescence, 24 h; Potency, µM (titrated, usually from 57 µM), hits mostly inhibitors; 0.72% of 360,000 active; note: nearly all actives have a fitted effect of over 55% in size
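ATXN2-luciferase reporter cells (luciferase flanked by upstream and downstream ATXN2 gene portions) were treated 24 h at 37 °C with compounds at up to 57 uM. SteadyGlo luminescence gave expression; GF-AFC fluorescence gave viability.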
IL-1B inflam inh: inhibitors of inflammasome signaling (IL-1 beta secretion); THP-1 LPS/ATP IL-1B secretion, AlphaLISA, 16 h; active compounds read low; 4.7% of 360,000 active; activity change, % at 57.5 µM; in the data active = activity change below about -50%; inconclusive = mostly about -30% to -49%
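Secreted IL-1B measured by AlphaLISA bead assay after 16 h compound exposure of THP-1 cells; compounds (final up to 57.5 uM) added 1 h before LPS (250 ng/mL) and ATP (1.25 mM) stimulation; lower signal means less secretion.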
a7 integrin act: activates integrin-mediated alleviation for muscular dystrophy | 0.064% of 350,000 active | Potency, µM (series often up to 38.3 µM), actives largely listed as activators | alpha7betagal myoblasts, beta-gal FDG fluorescence, 48 h; note: nearly all actives have a fitted effect of over 60% in size
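Alpha7betagal+/- myoblasts (passage 13) were plated 16-24 hr, then exposed to compounds (1:260 dilution of DMSO stock) for 48 hours at 37C. After MPER lysis, β-galactosidase reporter activity was read as FDG fluorescence (ex 480/em 540) after 30 minutes.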
D3 antag: blocks the human D3 dopamine receptor. P35462. 2.5% of 360,000 active. D3R cells, DiscoveRx beta-arrestin luminescence, antagonist mode; active compounds read low. max response, negative = inhibition, %; in the data active = max response below about -50%; inconclusive = no clear call, values can overlap the other calls
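Cells plated overnight at 1500 cells/well, then exposed to library compounds with dopamine controls for 90 minutes at 37 degrees C. DiscoveRx reagent added for 30–60 minutes at room temperature; luminescence read, quantitative HTS format.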
Numbers stand for hits; – = inactive; ? = inconclusive; · = no result shown; [ ] = remark or other dose. Unless noted, calls come from the whole dose curve; as a rule, active = well fitted curve in the direction sought with a large enough effect; inconclusive = small, poorly fitted or top-dose-only effect, or another doubt; inactive = no such curve, though single readings can be large; an effect the other way counts as inactive or inconclusive.

SMILES	DRD3 agonist	ATXN viability	ATXN2 expr inh	IL-1B inflam inh	a7 integrin act	D3 antag
CSCC[C@H](NC(=O)COc1ccc(Cl)cc1Cl)c1nc2ccccc2[nH]1	–	–	–	–	–	–
NC(=O)c1cc([N+](=O)[O-])ccc1NCc1cccnc1	–	?	–	–	–	–
Cn1cnc([N+](=O)[O-])c1Oc1ccccc1	–	–	–	?	–	–
CCOC(=O)COc1ccccc1/C=C1\NC(=O)NC1=O	–	–	–[11.3 µM]	-91.1	–	–
O=c1oc2ccccc2nc1/C=C(\O)c1ccccc1	–	–	·	–	–	–
COC(=O)[C@@]12C[C@@H](CC(=O)NCc3ccc(OC)c(OC)c3)C(=O)N(CCc3ccc(OC)c(OC)c3)C1=CCC(C)(C)C2	–	·	·	–	·	–
COC(=O)C1=CN(C(C)c2ccccc2)C=C(C(=O)OC)C1c1cc(OC)c(OC)c(OC)c1 (stereo not drawn)	–	–	–	–	–	–
COc1ccc(-c2nc(-c3ccc(NC(=O)c4ccc(Br)o4)cc3)no2)cc1OC	37.7	17.8µM	?	–	–	–
Cc1ccc2[nH]c3c(N4CCc5ccccc5C4)ncnc3c2c1	–	?	–	-83	–	–
O=C(N/N=C/c1c(O)ccc2ccccc12)c1cccc(C(F)(F)F)c1	–	·	2.99µM	–	?	–
CCCNC(=O)C1(C)CCCN(Cc2ccc3c(c2)OCO3)C1 (stereo not drawn)	–	–	–	–	·	-55
Cc1cccc(NC(=O)CSc2nc(N)cc(N)n2)c1	–	?	–	–	–	–
C/C(=N/NC(=O)CNC(=O)c1ccccn1)c1ccccc1	–	–	·	–	–	–
CCOC(=O)c1c(NC(=O)CC)sc2c1CCN(Cc1ccccc1)C2	–	–	–	–	–	–
COc1ccc2cc(CN(Cc3ccco3)Cc3nnnn3C3CCCCC3)c(=O)[nH]c2c1	–	?	?	-51.4	–	–
CCN1C(=C(C#N)C#N)C=Cc2cc(C)ccc21	–	?	–	–	–	–
Cc1cc(O)ccc1Nc1nc(-c2cccs2)cs1	–	–	–	-84.1	?	–
CN1CCC[C@@H]1Cc1c[nH]c2ccc(CCS(=O)(=O)c3ccccc3)cc12	–	–	–	·	·	·
CC(C)=CCCC(C)CN(C)CCc1ccccn1 (stereo not drawn)	–	–	–	–	–	-64
CC(=O)c1c(C)[nH]c(C(=O)OCC(=O)NCCCc2ccccc2)c1C	–	–	–	–	–	–
O=C(NC1CCCCCCC1)c1c(O)c2ccccc2[nH]c1=O	–	–	–	–	–	–
CCCCCCO	–	–	–	–	·	–
C[C@H](NC(=O)c1nc[nH]c1C(=O)NC1CCN(C(=O)OC(C)(C)C)CC1)C(=O)OCc1ccccc1	34	?	–	–	–	–
COc1ccc([C@H]2C[C@H](n3cc(-c4ccc(F)cc4)nn3)[C@@H](O)CN2Cc2cccs2)cc1	–	–	–	–	–	–
Brc1ccc(CN2CCN(Cc3c[nH]c4ccccc34)CC2)cc1	–	–	–	?	–	-64
SMILES	DRD3 agonist	ATXN viability	ATXN2 expr inh	IL-1B inflam inh	a7 integrin act	D3 antag
COCCNc1nc(NCCOc2ccccc2)c2sc(-c3ccccc3)cc2n1	–	·	?	-107	·	–
CC(=O)c1cccc(Nc2nc(-c3cccnc3)cs2)c1	–	–	–	-88	–	–
CCc1cccc(CC)c1NC(=O)CN1CCN(c2ccccc2)CC1	–	–	–	–	–	-76
Cc1ccc(OCCNc2cc(N3CCN(CCO)CC3)ccc2[N+](=O)[O-])cc1C	–	?	–	?	–	-56
COc1ccc(CNCCC(c2ccc(C)cc2)c2ccco2)cc1 (stereo not drawn)	–	·	·	·	·	·
CC(Oc1ccc(F)cc1)C(=O)Nc1nc(-c2ccccn2)cs1 (stereo not drawn)	–	?	7.94µM	-102.2	–	-69.2
COc1ccccc1Cn1c(=O)c2ccccc2n2c(SCC(=O)N3CCCCC3)nnc12	–	–	–	–	–	–
O=C1NC[C@H](CCCCN2C[C@H](Cc3ccccc3)N(CC3CCCCC3)C(=O)C2=O)N(CCc2ccccc2)C1=O	–	–	–	-51.4	·	–
C=CC[n+]1c(/C=C2\C=Cc3cc(C)ccc3N2CC)ccc2ccccc21	–	7.9µM	·	-88	–	–
O=C(CN1C(=O)C2CCCCC2C1=O)Nc1cccc(C(F)(F)F)c1 (stereo not drawn)	–	?	–	–	–	–
COc1ccc(/C=C/C(=O)C2CC2)cc1COc1cccc(C)c1C	–	–	–	-62	–	–
COc1ccc(/C=C2\C(=O)ON=C2c2ccccc2)cc1	–	20µM	?	?	–	–
CSc1ccc(S(=O)(=O)NCC(=O)OCCOc2ccccc2)cc1[N+](=O)[O-]	–	–	–	–	–	–
CN1CCN(C(c2ccc(C(F)(F)F)cc2)c2ccc3cccnc3c2O)CC1 (stereo not drawn)	–	?	7.9µM	-85	–	?
COc1cc2c3nnc(-c4ccccc4)c-3cn(Cc3ccc(F)cc3)c2cc1OC	–	·	?	-192.1	–	–
CON(C)C(=O)CCN(Cc1ccccc1)C(=O)OC(C)(C)C	–	–	–	–	–	–
C[C@H](CO)N1C[C@H](C)[C@@H](CN(C)C(=O)Nc2ccc(C(F)(F)F)cc2)Oc2c(NC(=O)C3CCCCC3)cccc2C1=O	–	?	–	-58	–	–
O=C1CCCc2[nH]c3cccc(/C(=C/c4ccccc4)c4ccccc4)c3c21	–	–	–	–	–	–
Cc1ccccc1CNC(=O)c1ccccc1N	30	–	–	–	–	–
CC1CCc2c(C(=O)NCCN3CCOCC3)csc2C1 (stereo not drawn)	–	–	–	?	–	–
Cc1c(C(=O)Nc2ccc(-c3nnc4n3CCCCC4)cc2)oc2c1ccc1ccccc12	–	?	?	-98	–	–
S=C(c1ccccc1)N1CCCc2ccccc21	–	–	–	–	–	?
CCOC(=O)Cc1csc(NC(=O)C2C3C=CC(C3)C2C(=O)O)n1 (stereo not drawn)	–	–	–	–	–	–
Cc1ccc(S(=O)(=O)N(Cc2ccccc2)c2ccccc2C(=O)NCc2ccco2)cc1	–	–	?	-94	–	?
O=C(CCN1C(=O)/C(=C/c2ccccc2Cl)SC1=S)NC1C=CS(=O)(=O)C1 (stereo not drawn)	–	?	·	-63	–	–
O=C(Nc1ccc2oc(Cc3ccc(Cl)cc3)nc2c1)c1cccnc1	–	?	?	-67	–	–
CN(CCCCN1CCOCC1)Cc1nc(-c2ccc3c(c2)OCO3)no1	–	–	–	–	–	–

Screening results from PubChem BioAssay.
